According to PMC5540273 (PLoS ONE, 2017):

system: ACVR2A; details: concentration: 1 μM, replicates: in singlicate; n = 1
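Further: KINOMEscan kinase panel screen.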

| SMILES | %Inh |
| --- | --- |
| Cc1cccc(-c2cc(-c3c[nH]nc3-c3ccccn3)ccn2)c1 [GW679395] | 0% |
| Cc1ccc(Oc2ccc(Nc3ncnc4cc[nH]c34)cc2C)cn1 | 0% |
| O=C1NC(=O)C(c2ccccc2)=C1Nc1cccc(O)c1 [SB-390534] | 0% |
| CCS(=O)(=O)c1ccc(OC)c(Nc2ncc(-c3ccc(F)cc3)o2)c1.Cl [GW591947] | 0% |
| Cl.c1ccc(Cn2cnc3cc(Nc4ncnc5ccccc45)ccc32)cc1 [GW272142] | 0% |
| CN(C)c1cc(-c2ccc3c(N)n[nH]c3c2)nc(N)n1 [GSK2219329] | 0% |
| Cc1nn2c(=O)cc(N3CCOCC3)nc2n1Cc1cccc(Cl)c1Cl [GSK2342769] | 0% |
| Nc1nc(-c2ccccc2F)c(-c2ccnc3ccccc23)s1 [GW560459] | 0% |
| COc1ccc(-n2cnc3c(N)ncnc32)cc1 [SKF-97236] | 35% |
| COc1cccc(C2=C(Nc3cccc(C(=O)O)c3)C(=O)NC2=O)c1 [SB-390770] | 17% |
| COc1cc2nccc(Nc3cccc(Oc4ccccc4)c3)c2cc1OC.Cl [GW284543] | 0% |
| CCCC(=O)Nc1n[nH]c2ncc(-c3cccc4ccccc34)cc12 [SB-642057] | 0% |
| CCc1nc(-c2cccc(C)c2)c(-c2ccncc2)s1 | 5% |
| O=C(Nc1ccc2c(c1)OCO2)NC1CCN(c2ccnc(NCc3ccc(F)cc3)n2)CC1 [GSK1379859] | 0% |
| Cc1ccc(-c2ccc3c(ccc4sc5c(c43)NC[C@@H](C)N=C5N(C)C)n2)cn1 | 0% |
| Cc1nc(N(C)[C@H]2CN(C(=O)CC#N)CC[C@H]2C)c2cc[nH]c2n1 | 15% |
| O=C(Nc1n[nH]c2nc(-c3ccccc3)c(Cl)cc12)C1CC1 [SB-734909] | 7% |
| COc1cccc(C2=C(N(C)c3ccccc3)C(=O)NC2=O)c1 [SB-334865] | 0% |

| SMILES | %Inh |
| --- | --- |
| COc1ccc(-c2coc3ccc(-c4nnc(SCc5cccc(C#N)c5)o4)cc23)cc1 | 0% |
| O=C(NCCNc1ccnc(Nc2ccc(F)cc2)n1)Nc1ccc2c(c1)OCO2 [GSK1379882] | 0% |
| CCS(=O)c1ccc(-c2coc3ccc(-c4nnc(C)o4)cc23)cc1 (stereo not drawn) | 0% |
| Cc1cccc(-c2nc(Nc3ccc4c(cnn4C)c3)c3ccccc3n2)n1 [GW876731] | 2% |
| CCn1c(-c2nonc2N)nc2ccccc21 [SB-693162/GW549034] | 0% |
| CCC(=O)c1c(-c2ccccc2)c2cc(Cl)ccc2c(=O)n1Cc1cc(S(C)(=O)=O)n(CC(F)F)n1 | 0% |
| COc1cc2ncn(-c3cc(OCc4ccncc4Br)c(C(N)=O)s3)c2cc1OC [GW854278] | 8% |
| COC(=O)c1c(-c2ccccc2)c2cc(C)ccc2c(=O)n1Cc1ccccc1 | 7% |
| Cc1nnc(-c2ccc3ncn(-c4ccc(S(C)=O)cc4)c3c2)o1 (stereo not drawn) | 0% |
| COC(=O)c1c(-c2ccccc2)c2cc(Br)ccc2c(=O)n1Cc1ccc(S(C)(=O)=O)cc1 | 0% |
| CCC(=O)c1c(-c2ccccc2)c2cc(Cl)ccc2c(=O)n1Cc1cc(S(C)(=O)=O)n(CC(N)=O)n1 | 14% |
| COc1cc(Nc2ccnc3ccc(C(F)(F)F)cc23)cc(OC)c1OC [GW577382] | 0% |
| Cc1ccccc1COc1cc(-n2cnc3cc(Cl)ccc32)sc1C(N)=O [GW813349] | 10% |
| Nc1n[nH]c2ncc(-c3ccccc3)cc12 [SB-517081] | 0% |
| CC(C)(C)c1ccc(C(=O)Nc2cn3cc(-c4ccccc4)ccc3n2)cc1 | 0% |
| FC(F)(F)c1ccc(-c2ncn(CCCN3CCOCC3)c2-c2ccncc2)cc1 [SB-217780] | 0% |
| O=C(Nc1n[nH]c2nc(-c3ccccc3)c(Br)cc12)C1CC1 [SB-708998] | 24% |
| COC(=O)c1c(-c2ccccc2)c2cc(Br)ccc2c(=O)n1Cc1ccc(NC(=O)CCC(=O)O)cc1 | 0% |
